Active and inactive are the calls of the source.

The target of one test is Albumin (Bos taurus) (UniProt P02769). Put plainly: compounds binding labelled BSA control protein – biochemical, small-molecule microarray, Alexa647 label, 635/667 nm fluorescence, artefact control for SMM control protein annotation, profiling panel (AID 1118).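 Note: score merges 667 nm emission intensity and signal-to-noise per printed compound spot.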 The following applies: BSA-A647 binding, fluorescence 635 nm, higher = more signal.
Chain of Albumin (Bos taurus) (P02769 whole entry, looked up): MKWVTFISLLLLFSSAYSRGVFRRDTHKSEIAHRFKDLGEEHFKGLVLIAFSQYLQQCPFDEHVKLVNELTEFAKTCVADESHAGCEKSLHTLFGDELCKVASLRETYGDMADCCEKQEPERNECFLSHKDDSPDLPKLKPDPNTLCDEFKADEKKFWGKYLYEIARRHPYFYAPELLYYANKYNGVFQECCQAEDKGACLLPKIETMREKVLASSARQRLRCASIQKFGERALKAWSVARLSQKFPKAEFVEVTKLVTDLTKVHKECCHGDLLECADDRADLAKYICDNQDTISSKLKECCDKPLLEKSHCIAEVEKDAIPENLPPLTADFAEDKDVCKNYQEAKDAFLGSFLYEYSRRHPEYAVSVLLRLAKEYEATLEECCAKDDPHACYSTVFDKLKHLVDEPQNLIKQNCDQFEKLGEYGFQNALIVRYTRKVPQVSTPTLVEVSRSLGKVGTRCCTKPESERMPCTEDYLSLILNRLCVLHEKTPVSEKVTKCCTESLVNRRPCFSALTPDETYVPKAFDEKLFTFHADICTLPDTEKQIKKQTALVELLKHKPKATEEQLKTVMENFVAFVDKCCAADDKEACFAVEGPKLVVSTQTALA
Test [1] can be described thus: probe aXIP binding to arrayed compounds – biochemical, NeuroSMM set, 635/667 nm fluorescence, primary screen (AID 1119).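 Note: probe is the protein aXip251-270 applied at 1 µg/mL to compound-printed slides; binding of probe to printed compounds measured as 667 nm fluorescence plus signal to noise.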 The following applies: small-molecule microarray, higher = more signal, called active from +8 up or from −8 down.
The nature of test [2]: probe aNOTCH3 binding on compound microarray – biochemical, small-molecule microarray, 635/667 nm fluorescence, primary screen (AID 1120).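 Note: probe is a biotin-tagged antibody raised against NOTCH3 rather than NOTCH3 protein; score merges spot fluorescence near 667 nm with spot signal to noise.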 The following applies: higher = more signal.
Test [3] is described as follows: probe aNOTCH2 binding on compound microarray – biochemical, small-molecule microarray, 635/667 nm fluorescence, primary screen (AID 1121).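 Note: score merges feature fluorescence read at 667 nm with its signal to noise.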 The conditions noted are these: higher = more signal.
The target in test [4] is Carbonic anhydrase 2 (Homo sapiens) (UniProt P00918). Put plainly: compounds binding carbonic anhydrase 2 – biochemical, small-molecule microarray, Alexa647-labelled CAII, profiling panel (AID 1122). The conditions noted are these: CAII-A647 binding fluorescence, higher = more signal.
The nature of test [5]: COS7 lysate on small-molecule microarray, probe aHis, 635 nm (AID 1123).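 Note: z-score combines 667nm fluorescence intensity with signal-to-noise per printed compound spot.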 The conditions noted are these: COS7 cell lysate, fluorescence, higher = more signal.
Test [6] is described as follows: probe aLAP1 signal on lysate-treated microarray – cell lysate, small-molecule microarray, COS7 lysate, primary screen (AID 1124).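 Note: lysate comes from COS7 cells expressing LAP1 and is applied at 0.3 µg/mL; score merges spot fluorescence near 667 nm with signal-to-noise over triplicate slides.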 The following applies: probe aLAP1, fluorescence, higher = more signal.
Another test deals with Sam68 (KHDRBS1). Description: compounds binding KHDRBS1 protein – biochemical, small-molecule microarray, 635 nm fluorescence, primary screen (AID 1125).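 Note: score merges 667 nm channel intensity with signal to noise over triplicate slides.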 The conditions noted are these: higher = more signal.
The subject of test [7] is Chordin-like protein 2 (CHRDL2). Put plainly: compounds binding chordin-like 2 – biochemical, small-molecule microarray, 635 nm fluorescence, primary screen (AID 1126).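 Note: printed compound slides probed with Chrdl2 protein at 4 µg/mL for 1 h at 4 C; score merges 667 nm emission intensity with signal to noise over three replicate slides.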 The following applies: fluorescence 635 nm, higher = more signal.
In test [8] the target is Concanavalin-A (Canavalia ensiformis) (UniProt P02866). Description: compounds binding concanavalin A lectin – biochemical, small-molecule microarray, Alexa647 label, 635 nm, artefact control for SMM control protein annotation, primary screen (AID 1127).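 Note: z combines 667 nm emission intensity with signal-to-noise across three replicate slides.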 The conditions noted are these: ConA-A647 binding fluorescence, higher = more signal.
Chain of Concanavalin-A (Canavalia ensiformis) (P02866 whole entry, looked up): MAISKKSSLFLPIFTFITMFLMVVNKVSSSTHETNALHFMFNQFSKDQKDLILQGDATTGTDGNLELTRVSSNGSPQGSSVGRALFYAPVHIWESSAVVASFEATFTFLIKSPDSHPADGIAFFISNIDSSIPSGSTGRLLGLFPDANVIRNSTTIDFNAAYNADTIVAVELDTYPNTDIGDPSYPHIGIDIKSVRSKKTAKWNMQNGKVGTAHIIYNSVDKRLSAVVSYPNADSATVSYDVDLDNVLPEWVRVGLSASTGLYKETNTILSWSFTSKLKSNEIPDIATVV
The nature of test [9]: compounds binding Alexa647 anti-His antibody – biochemical, small-molecule microarray, 635 nm fluorescence, artefact control for SMM control protein annotation, primary screen (AID 1128).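 Note: score merges feature fluorescence with signal-to-noise for each printed compound spot.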 The following applies: higher = more signal.
Test [10] deals with Human papillomavirus type 1a E7 protein (residues 1-88). Put plainly: HPV1a E7 small-molecule binders, primary screen, biochemical, small-molecule microarray, residues 1-88, 635 nm (AID 1129). The conditions noted are these: small-molecule microarray binding, fluorescence 635 nm; higher = more signal.
Test [11] has as its target Focal adhesion kinase 1 (Homo sapiens) (UniProt Q05397). Put plainly: PTK2 protein binding on printed compound slides – biochemical, small-molecule microarray, 635/667 nm fluorescence, BSA, DTT, primary screen (AID 1130).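 Note: composite of spot emission at 667 nm and signal to noise over triplicate slides.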 The conditions noted are these: 635 nm fluorescence, higher = more signal.
The test system of test [12] is Fibrinogen (Alexa647-labelled). Put plainly: Alexa647-fibrinogen binding to printed small molecules – biochemical, small-molecule microarray, 635/667 nm fluorescence, artefact control for SMM control-protein annotation, profiling panel (AID 1131).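 Note: z-score merges 667 nm fluorescence with per-spot signal-to-noise over triplicate slides.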 The following applies: fibrinogen-A647 binding fluorescence, higher = more signal.
Test [13] has as its target Follistatin (Homo sapiens) (UniProt P19883). Description: FST protein binding to printed compounds – biochemical, small-molecule microarray, 635/667 nm fluorescence, primary screen (AID 1132). The conditions noted are these: 635 nm fluorescence, higher = more signal.
In test [14] the target is Fibroblast growth factor 2 (Homo sapiens) (UniProt P09038). Description: basic fibroblast growth factor binding to printed compounds – biochemical, small-molecule microarray, 635/667 nm fluorescence, primary screen (AID 1133). The conditions noted are these: FGF2, fluorescence 635/667, higher = more signal.
Chain of Fibroblast growth factor 2 (Homo sapiens) (P09038 whole entry, looked up): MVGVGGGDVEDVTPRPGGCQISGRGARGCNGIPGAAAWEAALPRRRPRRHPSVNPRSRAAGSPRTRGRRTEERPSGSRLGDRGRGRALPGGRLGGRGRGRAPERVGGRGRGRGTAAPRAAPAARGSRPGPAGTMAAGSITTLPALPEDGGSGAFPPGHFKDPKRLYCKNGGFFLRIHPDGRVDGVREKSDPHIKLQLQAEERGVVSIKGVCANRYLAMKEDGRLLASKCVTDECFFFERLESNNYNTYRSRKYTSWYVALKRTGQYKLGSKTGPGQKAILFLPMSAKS
Test [15] in a line: JC-1 mitochondrial potential readout, lung cancer cells – cell-based, A549, JC-1 fluorescence, basal, 24 h, 100 nL, profiling panel (AID 1138).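 Note: A549 lung adenocarcinoma cells under basal conditions with no added stimulus; test concentration not given here.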 The following applies: higher = more signal.
The next test has as its system Lefty1. Put plainly: Lefty1 protein binding to printed compounds – biochemical, small-molecule microarray, 635/667 nm fluorescence, primary screen (AID 1139). The conditions noted are these: fluorescence 635/667, higher = more signal.
Test [16] has as its system wheat germ agglutinin (Triticum aestivum), Alexa647-labelled. Description: Alexa647-WGA lectin binding to printed small molecules – biochemical, small-molecule microarray, 635/667 nm fluorescence, artefact control for SMM control-protein annotation, profiling panel (AID 1140).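 Note: score merges 667 nm feature emission with signal to noise over triplicate slides.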 The following applies: WGA-A647 binding, 635 nm fluorescence, higher = more signal.
Test [17] has as its target Luciferin 4-monooxygenase (Photinus pyralis) (UniProt P08659). Description: inhibition of purified Photinus pyralis luciferase – biochemical, luminescence, purified enzyme, 2006 set, primary screen (AID 1141).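 Note: cell-free assay with purified firefly luciferase at 100 ng per well in PBS; test concentration not given here.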 The conditions noted are these: purified firefly luciferase, SteadyGlo luminescence, 30 min; higher = more signal, called active from +8 up or from −8 down.

Chain of Follistatin (Homo sapiens) (P19883 whole entry, looked up): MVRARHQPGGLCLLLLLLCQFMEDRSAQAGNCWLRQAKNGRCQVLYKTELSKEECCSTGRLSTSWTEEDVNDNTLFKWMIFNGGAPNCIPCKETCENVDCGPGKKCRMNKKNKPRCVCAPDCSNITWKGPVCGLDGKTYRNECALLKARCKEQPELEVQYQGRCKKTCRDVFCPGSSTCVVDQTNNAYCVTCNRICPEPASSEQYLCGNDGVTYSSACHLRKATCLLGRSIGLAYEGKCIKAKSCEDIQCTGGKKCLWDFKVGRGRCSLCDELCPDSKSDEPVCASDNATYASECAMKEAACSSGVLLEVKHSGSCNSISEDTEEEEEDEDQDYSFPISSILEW
Chain of Focal adhesion kinase 1 (Homo sapiens) (Q05397 whole entry, looked up): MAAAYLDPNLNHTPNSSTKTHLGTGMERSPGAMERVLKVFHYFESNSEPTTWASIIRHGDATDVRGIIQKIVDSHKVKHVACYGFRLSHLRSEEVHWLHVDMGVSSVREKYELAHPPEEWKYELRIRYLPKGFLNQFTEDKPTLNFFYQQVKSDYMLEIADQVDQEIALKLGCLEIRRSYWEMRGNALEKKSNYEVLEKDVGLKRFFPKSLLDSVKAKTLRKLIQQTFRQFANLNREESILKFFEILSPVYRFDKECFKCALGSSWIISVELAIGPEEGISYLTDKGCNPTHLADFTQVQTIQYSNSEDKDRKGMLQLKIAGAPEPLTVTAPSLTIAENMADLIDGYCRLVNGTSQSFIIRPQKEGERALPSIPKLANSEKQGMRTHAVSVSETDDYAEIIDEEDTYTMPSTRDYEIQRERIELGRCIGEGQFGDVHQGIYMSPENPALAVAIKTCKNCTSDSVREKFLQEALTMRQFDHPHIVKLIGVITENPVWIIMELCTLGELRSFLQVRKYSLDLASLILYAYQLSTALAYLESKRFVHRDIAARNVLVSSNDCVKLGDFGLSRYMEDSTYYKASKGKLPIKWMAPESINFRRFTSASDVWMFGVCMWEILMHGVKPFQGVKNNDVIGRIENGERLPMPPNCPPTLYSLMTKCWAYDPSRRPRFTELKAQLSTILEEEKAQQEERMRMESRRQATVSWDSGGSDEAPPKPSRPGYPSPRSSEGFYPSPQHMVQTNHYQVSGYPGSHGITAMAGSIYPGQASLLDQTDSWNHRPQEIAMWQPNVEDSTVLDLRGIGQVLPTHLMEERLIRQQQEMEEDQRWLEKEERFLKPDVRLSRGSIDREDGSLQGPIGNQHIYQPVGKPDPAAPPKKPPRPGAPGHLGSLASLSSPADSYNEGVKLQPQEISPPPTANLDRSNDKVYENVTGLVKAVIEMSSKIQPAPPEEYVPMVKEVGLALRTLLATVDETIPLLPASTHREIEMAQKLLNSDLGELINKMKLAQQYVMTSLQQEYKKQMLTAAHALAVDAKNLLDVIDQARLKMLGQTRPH
Chain of Luciferin 4-monooxygenase (Photinus pyralis) (P08659 whole entry, looked up): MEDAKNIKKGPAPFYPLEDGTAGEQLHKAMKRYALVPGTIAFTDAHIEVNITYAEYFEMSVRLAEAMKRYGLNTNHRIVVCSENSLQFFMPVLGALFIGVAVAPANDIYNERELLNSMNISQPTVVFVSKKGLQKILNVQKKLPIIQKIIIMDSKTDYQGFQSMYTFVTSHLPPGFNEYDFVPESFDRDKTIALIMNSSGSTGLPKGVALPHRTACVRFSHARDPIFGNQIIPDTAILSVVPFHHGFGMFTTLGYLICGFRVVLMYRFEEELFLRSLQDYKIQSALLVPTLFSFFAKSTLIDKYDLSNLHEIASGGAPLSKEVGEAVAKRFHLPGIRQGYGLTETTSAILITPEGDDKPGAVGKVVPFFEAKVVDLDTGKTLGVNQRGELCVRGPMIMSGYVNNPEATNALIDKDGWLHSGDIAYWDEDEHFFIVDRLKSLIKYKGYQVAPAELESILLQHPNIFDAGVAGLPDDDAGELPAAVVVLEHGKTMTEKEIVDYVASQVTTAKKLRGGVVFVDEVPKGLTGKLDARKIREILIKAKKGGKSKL

`CCCCO[C@H]1C[C@H]2C(Br)=C[C@@]1(CO)C(=O)[C@]21CO1`: the composite z-score with Albumin (Bos taurus) was -1.23; in test [2], -0.0647; in [3], -0.201; in test [4], -0.548; in test [5], 0.124; in test [6] it was -0.139. The composite z-score is 0.362 with Sam68 (KHDRBS1); 0.569 in test [7]; 0.153 in test [8]; -0.487 in test [9]; -0.153 in [10]; 0.692 in test [11]. Besides, the composite z-score in test [12] is -0.46; in [13], 0.452; in test [14], 0.0225; in the test with Lefty1, 0.641; in [16] it was -0.283. Besides, in [1], the composite Z-score is -0.442 (inactive). Further, the z-score is 0.826 in [15] and -0.553 (inactive) in test [17].

As to `Cc1ccc(N2C(=O)c3ccccc3[C@](C)(C(=O)NCC(C)C)[C@@H]2c2ccc(CO)cc2)nc1`, the composite z-score with Albumin (Bos taurus) was -1.09; in test [2], -0.278; in test [3], -0.126; in [4], 0.265; in test [5], 0.437; in test [6], -0.115. Moreover, the composite z-score in the test with Sam68 (KHDRBS1) is -0.68; in test [7] it was -0.233; in test [8], -1.92; in test [9] it was -1.02; in test [10] it was -1.2; in test [11] it was -1.04. The composite z-score is -1.43 in test [12]; -0.125 in test [13]; -0.671 in [14]; -0.589 with Lefty1; 0.0574 in [16]. The composite Z-score in test [1] is 0.917 (inactive). Also, the z-score in test [15] was -0.393; in test [17] it was 0.525 (inactive).

Regarding `C=CCNC(=O)[C@@H]1[C@H]2C(=O)O[C@H](c3ccccc3)[C@H](c3ccccc3)N2[C@H](c2ccc(OCCO)cc2)[C@@]12C(=O)N(C(=O)OCCOC)c1ccc(C#CC3(O)CCCCCC3)cc12`, the composite z-score with Albumin (Bos taurus) was 0.801; in test [2], 0.353; in test [3], -0.0502; in test [4] it was 0.572; in [5], 1.5; in [6], 0.568. Also, the composite z-score with Sam68 (KHDRBS1) was 1.3; in [7], -0.0335; in test [8] it was 1.07; in test [9], 0.166; in [10] it was 1.2; in test [11], 0.262. In addition, the composite z-score turned out to be 0.827 in test [12]; 1.18 in [13]; 0.833 in test [14]; 0.326 with Lefty1; 1.15 in test [16]. In addition, the composite Z-score in test [1] is 1.7 (inactive). The z-score in [15] was -1; in test [17] it was -2.35 (inactive).

With `Cc1ccc(S(=O)(=O)N[C@H]2COC(=O)CC=C[C@H](C)COC(=O)N[C@@H](C)C(=O)CC=C[C@@H]2C)cc1`, the composite z-score is -0.0363 with Albumin (Bos taurus); -0.178 in [2]; -0.145 in test [3]; -0.461 in [4]; -0.43 in test [5]; -0.314 in [6]. Also, the composite z-score in the test with Sam68 (KHDRBS1) is 0.269; in [7], 1.52; in [8], 0.152; in test [9], -0.45; in test [10], -0.368; in test [11] it was -0.502. Further, the composite z-score is -0.446 in test [12]; 0.953 in test [13]; 1.43 in test [14]; 1.65 with Lefty1; -0.557 in test [16]. Further, the composite Z-score in test [1] was -1.01 (inactive). Moreover, the z-score in [15] was 0.204; in test [17], -0.537 (inactive).

In the case of `C#CCCCON=C1C[C@@H](O)[C@@H](O)[C@@H]2[C@@H]3C(=O)N(Cc4ccc5c(c4)OCO5)C(=O)[C@@H]3CC[C@@H]12`, the composite z-score in the test with Albumin (Bos taurus) was 0.352; in test [2], 0.0225; in [3] it was -0.148; in test [4], 0.227; in test [5], 0.537; in [6], -0.0088. The composite z-score in the test with Sam68 (KHDRBS1) was 0.005; in test [7], 0.187; in test [8], 0.858; in test [9], 2.73; in [10], 0.226; in test [11], -0.0967. The composite z-score in [12] was found to be 0.903; in test [13], 0.669; in [14], 0.0999; in the test with Lefty1 it was 0.847; in [16], 1.14. Further, the composite Z-score in test [1] was -0.0164 (inactive). The z-score was 0.505 in [15] and 0.76 (inactive) in [17].

The values above are taken from PubChem BioAssay.
